# From PubChem BioAssay (NCATS)
# Records with an inconclusive call do not appear. Entries that show only a call come without a potency. Active and inactive are the calls of the source. Unless noted, calls come from the whole dose curve; as a rule, active = well fitted curve in the direction sought with a large enough effect; inconclusive = small, poorly fitted or top-dose-only effect, or another doubt; inactive = no such curve, though single readings can be large; an effect the other way counts as inactive or inconclusive.
# Tests used:
# [1] = molecular target: Cytochrome P450 2D6 (Homo sapiens) (UniProt P10635); test: Cytochrome P450 family 2 subfamily D member 6 (CYP2D6) small molecule antagonists: luciferase biochemical (cell-free) qHTS assay (AID 1645840; active = well fitted curve in the direction sought with a large enough effect in the repeat runs; an effect the other way counts as inactive or inconclusive; note: nearly all actives have a fitted effect of over 55% in size; note: potency is the fitted concentration of half-maximal effect)
# Sequence of Cytochrome P450 2D6 (Homo sapiens) (P10635 whole entry, looked up): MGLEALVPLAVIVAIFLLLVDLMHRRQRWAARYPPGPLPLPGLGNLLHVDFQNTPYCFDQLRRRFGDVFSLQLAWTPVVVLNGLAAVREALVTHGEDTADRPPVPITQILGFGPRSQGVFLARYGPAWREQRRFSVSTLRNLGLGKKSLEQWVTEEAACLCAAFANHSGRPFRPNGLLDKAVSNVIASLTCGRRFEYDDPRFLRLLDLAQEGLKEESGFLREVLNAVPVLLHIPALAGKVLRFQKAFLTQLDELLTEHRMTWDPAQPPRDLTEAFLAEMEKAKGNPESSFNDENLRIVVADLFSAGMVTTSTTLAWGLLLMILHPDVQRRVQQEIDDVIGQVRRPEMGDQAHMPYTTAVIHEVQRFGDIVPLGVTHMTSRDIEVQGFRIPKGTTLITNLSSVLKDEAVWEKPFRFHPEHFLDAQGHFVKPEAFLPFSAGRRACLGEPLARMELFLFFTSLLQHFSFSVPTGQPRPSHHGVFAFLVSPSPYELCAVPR
# Method in brief: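 P450-Glo CYP2D6 system: proluciferin substrate converted by enzyme to luciferin, read by luminescence proportional to activity. Enzyme-substrate mix with compound 10 min at room temperature, then NADPH regeneration 1 h before detection reagent.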
# [2] = molecular target: Cytochrome P450 2C9 (Homo sapiens) (UniProt P11712); test: Cytochrome P450 family 2 subfamily C member 9 (CYP2C9) small molecule antagonists: luciferase biochemical (cell-free) qHTS assay (AID 1645842; active = well fitted curve in the direction sought with a large enough effect in the repeat runs; an effect the other way counts as inactive or inconclusive; note: nearly all actives have a fitted effect of over 55% in size; note: potency is the fitted concentration of half-maximal effect)
# Sequence of Cytochrome P450 2C9 (Homo sapiens) (P11712 whole entry, looked up): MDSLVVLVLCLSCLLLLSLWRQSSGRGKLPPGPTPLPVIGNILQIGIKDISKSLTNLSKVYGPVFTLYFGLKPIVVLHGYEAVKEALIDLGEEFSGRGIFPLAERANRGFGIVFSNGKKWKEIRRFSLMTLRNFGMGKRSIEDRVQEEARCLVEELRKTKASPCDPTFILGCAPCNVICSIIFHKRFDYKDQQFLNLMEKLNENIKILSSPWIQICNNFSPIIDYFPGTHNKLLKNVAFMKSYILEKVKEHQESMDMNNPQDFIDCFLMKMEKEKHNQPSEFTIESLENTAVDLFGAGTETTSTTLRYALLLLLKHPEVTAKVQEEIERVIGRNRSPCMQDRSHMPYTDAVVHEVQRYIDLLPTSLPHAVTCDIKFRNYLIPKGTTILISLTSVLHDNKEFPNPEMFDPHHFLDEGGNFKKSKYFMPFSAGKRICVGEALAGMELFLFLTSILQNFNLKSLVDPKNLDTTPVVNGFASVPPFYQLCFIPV
# Method in brief: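 P450-Glo CYP2C9 system: proluciferin substrate with enzyme in mix containing 0.4% BSA, 10 min at room temperature, then NADPH regeneration solution added and incubated 1 h at 37C. Detection reagent stopped reaction; luminescence read after 20 min as RLU.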
# [3] = Primary redox qHTS assay for identification of artifact compounds. (AID 1845223)
# Method in brief: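 Redox-cycling detection via DTT (250 uM final) oxidation coupled to Amplex Red (25 uM)/HRP (250 mU/mL) in HBSS. 15 min preincubation plus 30 min after DTT, room temperature. Ex/Em 525/598 nm; 4-parameter Hill fit against DMSO and 10 uM DA3003.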
# [4] = tested on: CRL-7250; test: Cytotoxic Profiling of Annotated Libraries Using Quantitative High-Throughput Screening (AID 1296008); conditions: Five cell lines viability, CellTiter-Glo ATP luminescence, 48-72 h; max response: stronger effect = lower value; note: potency is the fitted concentration of half-maximal effect; nearly all actives have a fitted effect of over 60% in size
# Method in brief: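 Cytotoxicity was measured as CellTiter-Glo ATP luminescence, read after 10 min at room temperature. Compound treatment of the cells lasted 48 or 72 hr at 37 degrees Celsius in a qHTS format.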
# [5] = tested on: SKOV3; test: Primary qHTS to identify gynecologic anti-cancer compounds using libraries of approved drugs and bioactive compounds (AID 1345084); conditions: Gynecologic cancer cell panel viability, ATPlite luminescence, 48 h; series mostly up to 57.5 µM; note: nearly all actives have a fitted effect of over 55% in size; note: potency is the fitted concentration of half-maximal effect
# Method in brief: (§1)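 ATP-based viability (ATPlite), 1,000 cells/well, 16 h pre-incubation, 48 h compound at 37 C, 5% CO2, 15 min RT before read.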
# [6] = P-glycoprotein substrates identified in KB-8-5-11 adenocarcinoma cell line, qHTS therapeutic library screen (AID 1346987); note: nearly all actives have a fitted effect of over 65% in size; note: potency is the fitted concentration of half-maximal effect
# Method in brief: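 In this qHTS, P-gp-rich KB-8-5-11 cells received library compounds across a concentration range. Viability was quantified by luminescence after 72 h at 37 degree C.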
# [7] = molecular target: Catechol O-methyltransferase (Homo sapiens) (UniProt P21964); test: Confirmatory Screen for Target Class Profiling of Small Molecule Inhibitors of Methyltransferases (AID 1745852; calls by dose curve; note: potency is the fitted concentration of half-maximal effect); conditions: MTase-Glo luminescence, SAH detection, recombinant enzyme; measured here: COMT max response; stronger effect = lower value
# Sequence of Catechol O-methyltransferase (Homo sapiens) (P21964 whole entry, looked up): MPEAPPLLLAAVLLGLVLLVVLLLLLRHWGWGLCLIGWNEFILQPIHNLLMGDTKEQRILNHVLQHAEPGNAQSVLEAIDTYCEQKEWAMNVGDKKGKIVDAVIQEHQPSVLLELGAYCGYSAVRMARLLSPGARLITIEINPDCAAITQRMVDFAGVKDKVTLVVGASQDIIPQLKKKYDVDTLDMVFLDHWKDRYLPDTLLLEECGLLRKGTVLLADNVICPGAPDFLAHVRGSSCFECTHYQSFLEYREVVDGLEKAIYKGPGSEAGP
# [8] = molecular target: Guanidinoacetate N-methyltransferase (Homo sapiens) (UniProt Q14353); test: as above; conditions: activity change, negative = inhibition: at 57.3 µM (top of the series) unless noted
# [9] = molecular target: Nicotinamide N-methyltransferase (Homo sapiens) (UniProt P40261); test: as above; conditions: MTase-Glo luminescence, SAH detection, recombinant enzyme; measured here: NNMT max response; stronger effect = lower value
# Sequence of Nicotinamide N-methyltransferase (Homo sapiens) (P40261 whole entry, looked up): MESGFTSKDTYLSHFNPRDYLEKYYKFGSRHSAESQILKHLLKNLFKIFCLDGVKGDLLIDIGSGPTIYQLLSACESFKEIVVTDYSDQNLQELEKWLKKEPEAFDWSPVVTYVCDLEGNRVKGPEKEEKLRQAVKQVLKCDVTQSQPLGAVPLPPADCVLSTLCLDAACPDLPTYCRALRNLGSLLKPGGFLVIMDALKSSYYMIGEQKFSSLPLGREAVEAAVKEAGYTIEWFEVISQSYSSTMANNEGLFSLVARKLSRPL
# [10] = molecular target: Phenylethanolamine N-methyltransferase (Homo sapiens) (UniProt P11086); test: as above; conditions: MTase-Glo luminescence, SAH detection, recombinant enzyme; measured here: PNMT max response; stronger effect = lower value
# Sequence of Phenylethanolamine N-methyltransferase (Homo sapiens) (P11086 whole entry, looked up): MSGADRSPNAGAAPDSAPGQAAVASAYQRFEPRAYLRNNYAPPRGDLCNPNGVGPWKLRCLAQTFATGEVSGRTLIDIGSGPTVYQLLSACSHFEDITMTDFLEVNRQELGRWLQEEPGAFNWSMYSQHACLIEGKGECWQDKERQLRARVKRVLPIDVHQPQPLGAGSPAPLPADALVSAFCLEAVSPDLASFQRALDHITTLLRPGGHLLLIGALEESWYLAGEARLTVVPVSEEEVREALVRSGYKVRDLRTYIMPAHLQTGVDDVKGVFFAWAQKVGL
# [11] = Primary fluorescence-based thiol-reactive (MSTI) qHTS assay for identification of artifact compounds. (AID 1845221); note: nearly all actives have a fitted effect of over 65% in size; note: potency is the fitted concentration of half-maximal effect
# Method in brief: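 A multi-concentration qHTS design tested compounds against 4 uM MSTI, pH 7.4 phosphate-buffered saline. Plates were protected from light for 1 h at room temperature before imaging fluorescence.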
# [12] = tested on: CAOV3; test: Primary qHTS to identify gynecologic anti-cancer compounds using libraries of approved drugs and bioactive compounds (AID 1345084); conditions: Gynecologic cancer cell panel viability, ATPlite luminescence, 48 h; series mostly up to 57.5 µM; note: nearly all actives have a fitted effect of over 55% in size; note: potency is the fitted concentration of half-maximal effect
# Method in brief: as §1
# [13] = tested on: PA-1; test: as above; conditions: Gynecologic cancer cell panel viability, ATPlite luminescence, 48 h; series mostly up to 57.5 µM
# Method in brief: as §1
# [14] = Confirmatory screen GU Rhodamine qHTS for Zika virus inhibitors qHTS (AID 1347157); note: potency is the fitted concentration of half-maximal effect; nearly all actives have a fitted effect of over 70% in size
# Method in brief: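 Percent inhibition came from the 15-min rise in Rhodamine110 fluorescence (1.5 microM substrate, ~15% conversion), normalized to no-inhibitor and no-enzyme wells and Hill-fitted. Unlinked protease, 25 nM, pH 8.0 Tris buffer; compounds up to 114 microM, 15-min preincubation.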
# [15] = tested on: HACAT; test: qHTS assay to identify novel small-molecules to repurpose for Merkel cell carcinoma treatment (AID 1296009); conditions: MCC and control cell lines, CellTiter-Glo viability, 72 h; at 44.8 µM (top of the series) unless noted; note: nearly all actives have a fitted effect of over 60% in size
# Method in brief: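 Cell viability measured by CellTiter-Glo following 72 hr compound treatment at 37 degree celsius, with NPC and MIPE libraries tested in 8- and 11-point concentration series.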
# [16] = qHTS to identify inhibitors of the type 1 interferon - major histocompatibility complex class I in skeletal muscle: primary screen against the NCATS Mechanism Interrogation Plate v5.0 (MIPE) Libary (AID 1347411); note: nearly all actives have a fitted effect of over 65% in size
# Method in brief: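 HLA-B HiBit myoblasts, dexamethasone-free medium + 4 ng/ml IFN-b, 24 h compound, 11-pt 1:3 from 46 uM final. Readout: Nano-Glo HiBiT lytic luminescence after 10 min lysis, RT.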
# [17] = qHTS assay to identify inhibitors of the type 1 interferon - major histocompatibility complex class I in skeletal muscle: Counter screen cell viability and HiBit confirmation (AID 1347412); conditions: iHSKM muscle cells + IFN-b, HiBiT or CellTiter-Glo, 24 h; note: nearly all actives have a fitted effect of over 60% in size; note: potency is the fitted concentration of half-maximal effect
# Method in brief: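 Human myoblast knock-in line, 4.0 ng/ml IFN-beta stimulation, 24 h compound treatment. Endpoints: HiBiT lytic luminescence (HLA-B level) and CellTiter Glo (ATP). Dosing 12 concentrations, 3-fold steps, 46 uM highest final.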
# [18] = Tertiary RLuc qRT-PCR qHTS assay for Zika virus inhibitors (AID 1347169)
# Method in brief: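 Inhibition of ZIKV-RLuc replication in Vero cells, read as Renilla luminescence 1-1.5 hrs after live-cell substrate addition, following 48-72 hrs infection at MOI 1-2 in presence of compound.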
# [19] = tested on: Zika virus NS2B-NS3 protease (linked construct); test: Confirmatory screen NINDS AMC qHTS for Zika virus inhibitors (AID 1347152); note: potency is the fitted concentration of half-maximal effect; nearly all actives have a fitted effect of over 70% in size
# Method in brief: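 Concentration-response confirmation used the NINDS linked protease (NS2B hydrophilic domain joined to NS3 protease domain), 1 nM, with a 15-min compound preincubation. Substrate, Nle-KRR-AMC at 10 microM, was read by UV fluorescence before and after 15 min.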
smiles,measurement,setting,value
Cc1ccc2c(Nc3ccc(Cl)cc3)nccc2c1Nc1ncccc1-c1ncnc2nc[nH]c12,Potency,[1],12 µM (active)
same,Potency,[2],12 µM (active)
same,Potency,[3],inactive
same,Potency,[4],14.6 µM (active)
same,Potency,[5],15.8 µM (active)
O=[N+]([O-])c1ccc(-[n+]2nc(-c3ccccc3)nn2-c2ccc(I)cc2)cc1,Potency,[6],18.4 µM (active)
same,Potency,[1],5.35 µM (active)
same,Potency,[2],19 µM (active)
same,activity,[7],-47.4%
same,Potency,[8],21.5 µM (active)
same,activity,[9],-39.3%
same,activity,[10],-49.2%
same,Potency,[11],10.6 µM (active)
same,Potency,[3],inactive
same,Potency,[12],11.2 µM (active)
same,Potency,[13],inactive
same,Potency,[5],inactive
CC1CCC2C(=CCC(O)C2(C)C)C1(C)Cc1c(O)cc(CO)c(C=O)c1O (stereo not drawn),Potency,[14],24.3 µM (active)
same,Potency,[11],inactive
same,outcome,[15],inactive
same,Potency,[12],inactive
same,Potency,[13],inactive
same,Potency,[5],inactive
O=C1c2c(O[C@@H]3O[C@H](CO)[C@@H](O)[C@H](O)[C@H]3O)cc(O)cc2OC1(O)Cc1ccc(O)cc1 (stereo partly drawn),outcome,[15],inactive [at 17.4 µM]
same,Potency,[12],10 µM (active)
same,Potency,[13],inactive
CCN(CC)c1ccc(C(=C2C=CC(=[N+](CC)CC)C=C2)c2cc(S(=O)(=O)O)ccc2S(=O)(=O)[O-])cc1,Potency,[1],15.5 µM (active)
same,Potency,[2],13.8 µM (active)
same,Potency,[4],5.31 µM (active)
same,Potency,[12],28.2 µM (active)
same,Potency,[13],3.55 µM (active)
C=C1/C(=C/C=C2\CCC[C@]3(C)[C@@H]([C@H](C)/C=C/C(=O)C4CC4)CC[C@@H]23)C[C@@H](O)C[C@@H]1O,Potency,[6],inactive
same,Potency,[11],inactive
same,outcome,[15],inactive
same,Potency,[12],inactive
same,Potency,[13],inactive
same,Potency,[5],inactive
O=C(NC(NC(=S)Nc1ccc(F)c([N+](=O)[O-])c1)C(Cl)(Cl)Cl)C(c1ccccc1)c1ccccc1 (stereo not drawn),Potency,[3],inactive
same,Potency,[12],inactive
same,Potency,[13],inactive
same,Potency,[5],inactive
COc1ccccc1NC(=O)Nc1ccc2ccccc2c1,Potency,[11],inactive
same,Potency,[3],inactive
same,Potency,[13],inactive
same,Potency,[5],inactive
CCN(CCCOc1ccc2c(Nc3cc(CC(=O)Nc4cccc(F)c4)[nH]n3)ncnc2c1)CCOP(=O)(O)O,Potency,[16],inactive
same,Potency,[11],inactive
same,Potency,[5],15.8 µM (active)
CC1(C)CC[C@]2(C(=O)OC3OC(CO)C(O)C(O)C3O)CC[C@]3(C)C(=CCC4[C@@]5(C)CC[C@H](OC6OC(C(=O)O)C(O)C(O)C6O)C(CO)(CO)C5CC[C@]43C)[C@@H]2C1 (stereo partly drawn),outcome,[6],inactive [at 9.29 µM]
same,redox activity (% of DA3003),[3],7.5% [at 11.5 µM] (inactive)
same,Potency,[4],2.46 µM (active)
same,Potency,[13],3.16 µM (active)
Cc1[nH]c(/C=C2\C(=O)Nc3ccc(F)cc32)c(C)c1C(=O)NC[C@H](O)CN1CCOCC1,Potency,[1],inactive
same,Potency,[2],inactive
same,Potency,[3],inactive
same,Potency,[4],6.51 µM (active)
CC1(C)CC23[C@@H]4CC(=O)[C@@H]2COC(=O)[C@@H]3CC[C@H]41,Potency,[11],inactive
same,Potency,[3],inactive
same,Potency,[13],inactive
COc1cc2ncnc(Oc3cccc(NC(=O)Nc4cc(C(C)(C)C(F)(F)F)on4)c3)c2cc1OC,Potency,[2],12 µM (active)
same,Potency,[11],inactive
same,Potency,[12],inactive
same,Potency,[13],inactive
same,Potency,[5],inactive
same,Potency,[17]; HiBiT,24.9 µM (active)
same,"activity change, negative = inhibition","[17]; Viability, at 45.9 µM (top of the series)",-21.3% (inactive)
CC(=O)N1c2ccc(-c3ccc(C(=O)O)cc3)cc2C(Nc2ccc(Cl)cc2)CC1C (stereo not drawn),Potency,[14],17.5 µM (active)
same,Potency,[18],0.093 µM (active)
same,Potency,[1],inactive
same,Potency,[2],8.49 µM (active)
same,Potency,[11],inactive
same,Potency,[4],1.03 µM (active)
same,Potency,[12],inactive
same,Potency,[5],3.98 µM (active)
CCCCn1c(-c2ccccc2)nc(-c2ccccc2)c1CN(Cc1ccc2c(c1)OCO2)Cc1ccc2c(c1)OCO2,Potency,[1],0.849 µM (active)
same,Potency,[2],2.68 µM (active)
same,Potency,[3],inactive
same,Potency,[12],inactive
same,Potency,[13],inactive
same,Potency,[5],inactive
CC(C)[C@@H](C)/C=C/[C@@H](C)[C@H]1CC[C@H]2C3=CC=C4C[C@@H](O)CC[C@]4(C)C3=CC[C@]12C,Potency,[11],inactive
same,outcome,[15],inactive
same,Potency,[13],inactive
CC1OC2OC3C(OCC(O)C3O)OC(=O)C34CCC(C)(C)CC3C3=CCC5C6(C)CC(O)C(OC7OC(CO)C(O)C(O)C7OC7OCC(OC(=O)CC(C)(O)CC(=O)OC1C(OC1OCC(O)C(O)C1O)C2O)C(O)C7O)C(C)(CO)C6CCC5(C)C3(C)CC4O (stereo not drawn),Potency,[4],7.96 µM (active)
Nc1ncnc2c1ncn2[C@@H]1O[C@H](CO)C[C@H]1O,Potency,[6],0.001 µM (active)
same,Potency,[16],inactive
same,Potency,[3],inactive
O=C(NCc1ccc(Oc2ccccc2)cc1)c1nc(-c2cc(Br)c(O)c(Br)c2)no1,Potency,[19],13.9 µM (active)
same,Potency,[14],1.75 µM (active)
same,Potency,[18],8.29 µM (active)
same,Potency,[2],0.849 µM (active)
same,activity,[7],-16.2%
same,Potency,[8],42.9 µM (active)
same,activity,[9],-75.3%
same,activity,[10],-0.151%
same,Potency,[11],0.423 µM (active)
same,outcome,[15],inactive
same,Potency,[12],inactive
same,Potency,[13],inactive
same,Potency,[5],inactive
COc1cc2ncnc(Nc3ccc(Oc4ccccc4)cc3)c2cc1OC,Potency,[1],19 µM (active)
same,Potency,[2],16.9 µM (active)
same,Potency,[11],inactive
same,Potency,[5],28.2 µM (active)
Cc1ccc(C2(COC(=O)C(C)C)CO2)c(OC(=O)C(C)C)c1 (stereo not drawn),Potency,[11],inactive
same,outcome,[15],inactive
same,Potency,[12],inactive
same,Potency,[13],inactive
same,Potency,[5],inactive
CC(C)(C)c1ccc(-c2nc3ccccc3[nH]2)cc1,activity,[7],-68.9%
same,Potency,[8],10.5 µM (active)
same,activity,[9],-65.6%
same,activity,[10],-70.3%
same,Potency,[3],inactive
same,Potency,[12],0.891 µM (active)
same,Potency,[13],1 µM (active)
same,Potency,[5],1 µM (active)
CCCCn1ccc(N2CCC(c3ccccc3)CC2)c(Cl)c1=O,Potency,[11],inactive
same,Potency,[3],inactive
same,outcome,[15],inactive
same,Potency,[13],25.1 µM (active)
O=C(Nc1ccc(F)cc1)N1CCc2ccccc2C1c1ccc(C(F)(F)F)cc1 (stereo not drawn),Potency,[6],20.6 µM (active)
same,Potency,[1],9.52 µM (active)
same,Potency,[2],5.35 µM (active)
same,Potency,[11],0.0474 µM (active)
same,Potency,[3],inactive
same,Potency,[12],inactive
same,Potency,[13],inactive
